SMILES strings stand for the structures. Hit rate of the full screen: of about 1,900 compounds, about 320 (17%) were called active. Only a sample is shown. A number with no mark means an inactive call. Cut-off read from the data, not from the text of the source: active = inhibition above about 30%; inactive = the rest.

The inhibition is the change of the read-out against control, counted positive when it falls.

The test has as its system CCHF virus ovarian tumor domain protease (vOTU, L protein). In words: CCHFV vOTU protease inhibitors, confirmation, biochemical, Pep-AMC substrate, fluorescence (AID 686976). The note with it: Recombinant CCHFV vOTU, at 11.5 µM, hits give high values.
As for `CC(C)(C)c1ccc(S(=O)(=O)NCC2CCN(C(=O)C(=O)c3cc4ccccc4o3)CC2)cc1`, the inhibition is -5.86%.

Turning to `Clc1ccc(C2=CSC3=Nc4cccc5cccc(c45)N23)cc1`, the inhibition is 94.7% (active).

In the case of `O=C(OCC(=O)c1cccs1)c1ccc([N+](=O)[O-])o1`, the inhibition is -0.43%.

In the case of `O=C(NCCc1ccc(Cl)cc1Cl)c1cc([N+](=O)[O-])c[nH]c1=O`, the inhibition was -6.11%.

For `Cc1nnc(NC(=O)Nc2ccc(Cl)c(Cl)c2)s1`, the inhibition was -15.1%.

For `CC1CCCCC12NC(=O)N(CC(=O)OCC(=O)NCc1ccc(F)cc1)C2=O` (configuration not stated), the inhibition is -0.61%.

In the case of `CCN(CC)C(=O)[C@@H]1C=C2c3cccc4[nH]c(Br)c(c34)C[C@H]2N(C)C1`, the inhibition was -5.37%.

Regarding `O=C1C=C(NS(=O)(=O)c2ccccc2)C(=O)c2ccccc21`, the inhibition was 15.4%.

In the case of `CN(C)N1C(N)=C(C#N)C(c2ccc(Br)cc2)C2=C1CCCC2=O` (configuration not stated), the inhibition was -25.8%.

As for `COCCNC(=O)Nc1ccc2nc(-c3ccco3)c(-c3ccco3)nc2c1`, the inhibition is 1.78%.

On to `Cc1cc(C)c2c(=O)[nH]c(SCC(=O)Nc3ccc(Br)cc3)nc2n1`, for which the inhibition was -13.3%.

On to `COc1ccccc1C1C(C#N)=C(N)Oc2c1c(-c1ccccc1)nn2-c1ccccc1` (configuration not stated), for which the inhibition is 1.06%.

On to `COc1ccc(C(N)c2csc(NC(=O)Nc3cccc(C(F)(F)F)c3)n2)cc1` (configuration not stated), for which the inhibition was -16.9%.

Turning to `Cn1c(=NC(=O)c2cnccn2)sc2ccccc21`, the inhibition was 5.19%.

Take `COc1ccc(C(=O)/C=C/c2ccc(-c3ccccc3)cc2)cc1CSCC(=O)O`: the inhibition is 0.4%.

As for `O=C(COc1ccc(Cl)cc1)N1CCN(c2cccc(C(F)(F)F)c2)CC1`, the inhibition is -7.38%.

Consider `CC(C)Oc1ccc(CN2CCC2(C)C(=O)NCc2ccc(C(F)(F)F)cc2)cc1` (configuration not stated), for which the inhibition is 8.85%.

For `O=C(O)c1ccccc1/C=N/Nc1ccc(S(=O)(=O)Nc2ccc(Cl)cc2)cc1[N+](=O)[O-]`, the inhibition was 12.4%.

Turning to `COc1ccc2c(c1)C(C)=CC(C)(C)N2C(=O)Nc1ccccc1`, the inhibition is -94.5%.

As to `CCOc1cc(NC(=O)c2ccccc2C(=O)O)c(OCC)cc1NC(=O)c1ccccc1F`, the inhibition is -9.49%.

Take `Cc1ccc(OCc2nnc(SC/C=C/c3ccccc3)n2Cc2ccco2)cc1`: the inhibition is 15.3%.

For `O=C1Nc2ccc([N+](=O)[O-])cc2C1=Nc1cccc(CO)c1`, the inhibition was 58.4% (active).

For the compound `Cc1ccccc1-n1c(SCC(=O)Nc2cccc3ccccc23)nc(O)cc1=O`, the inhibition was -11.1%.

Turning to `O=S(=O)(Nc1ccc(O)c2ccccc12)c1ccc(OC(F)(F)F)cc1`, the inhibition is 10.3%.

`Cc1cc(C)cc(NC(=S)NCCc2c[nH]c3ccccc23)c1`: the inhibition is -3.11%.

`CCNC(=S)N1CCN(c2ncccn2)CC1`: the inhibition is -9.28%.

Turning to `CN1CCN(Cc2nc3cc(NC(=O)COc4ccc([N+](=O)[O-])cc4)ccc3n2C)CC1`, the inhibition is -12.5%.

`O=C(NC1CCCCC1)N1CCc2[nH]c3ccccc3c2C1`: the inhibition was -22.6%.

Turning to `Cc1coc2c(O)cc3c(c12)OC1(N2CCCCC2)C(=O)NCCCC31` (configuration not stated), the inhibition was 47.2% (active).

In the case of `CCn1nnnc1SCC(=O)Nc1ccc(N(C)C)cc1`, the inhibition was 6.35%.

Consider `Cc1ccnc(NS(=O)(=O)c2ccc(NC(=O)c3oc4ccccc4c3C)cc2)n1`, for which the inhibition is 5.34%.

With `CCN(CC)CCCC(C)n1c2nc(=O)[nH]c(=O)c-2nc2cc(Cl)ccc21` (configuration not stated), the inhibition was 98.9% (active).

`C=CCC[C@@H](CCCCC)OC(=O)/C=C/[C@@H](O)[C@H](O)C[C@H](O)CC=C`: the inhibition is -0.24%.

For `COC(=O)[C@@]12C[C@@H](CC(=O)NCc3cccc(C(F)(F)F)c3)C(=O)N(Cc3ccco3)C1=CCC(C)(C)C2`, the inhibition is 12.2%.

Turning to `CCCS(=O)(=O)NC(=O)C1(C)CCN(C(=O)c2sccc2C)C1` (configuration not stated), the inhibition is -18.9%.

Consider `Oc1c(Cl)cc(Cl)c(Cl)c1Cc1c(O)c(Cl)cc(Cl)c1Cl`, for which the inhibition is 31.2% (active).

For the compound `CCOC(=O)c1ccc(Nc2cc3ccccc3c(=O)[nH]2)cc1`, the inhibition is 24.6%.

With `CCN(CC)P(=O)(Oc1cccc(C)c1)N(CC)CC`, the inhibition was -12.8%.

Take `Nc1ccc(N=Nc2ccccc2Cl)c(N)n1`: the inhibition is 8.04%.

On to `COc1cc2c(cc1OC)C(Cc1cc(OC)c(OC)cc1[N+](=O)[O-])=NCC2`, for which the inhibition is -18.3%.

For `COc1ccc(F)cc1C(=O)C1CCCN(C(=O)CCc2ccccn2)C1` (configuration not stated), the inhibition is -14.7%.

`COc1ccccc1CNS(=O)(=O)c1cc2c3c(c1)CCC(=O)N3CCC2`: the inhibition is -12.5%.

Regarding `CCN(CC)C(=O)C1=C(C)N(Cc2ccc(C(C)(C)C)cc2)C(=O)C(CC(=O)NCc2cccc3ccccc23)C1` (configuration not stated), the inhibition is 3.3%.

On to `CC(C(=O)Nc1ccccc1-c1ccccc1)N1CCOCC1` (configuration not stated), for which the inhibition is -10.3%.

Take `CN1c2ccc(C=O)c3c(C=O)ccc(c23)N(C)C1(C)C`: the inhibition is -100%.

`CCOC(=O)c1ccc(NC(=O)c2nc[nH]c2C(=O)N[C@@H](CCCCNC(=O)OC(C)(C)C)C(=O)OC(C)(C)C)cc1`: the inhibition is 12.5%.

Consider `Cc1ccc(S(=O)(=O)N2[C@@H](c3ccc(Br)cc3)C(C(=O)O)=C[C@H]2CC2CCCC2)cc1`, for which the inhibition was 24.4%.

Turning to `O=C(NC1=CC(=O)c2ccccc2C1=O)c1ccccc1`, the inhibition was 99.3% (active).

As to `Oc1ccc(/C=N/Nc2ccc(C(F)(F)F)cn2)cc1O`, the inhibition is -17.2%.

With `CCCSc1nc(NCc2ccco2)c2c3c(sc2n1)COC(C)(CC)C3` (configuration not stated), the inhibition was -14.8%.

Turning to `CCOc1ccc(C(=O)Nc2ccc(S(=O)(=O)NCC3CCCO3)cc2)cc1OCC` (configuration not stated), the inhibition was -7.98%.

In the case of `Oc1c(CN2CCN(c3ccc(F)cc3)CC2)cc(Cl)c2cccnc12`, the inhibition is -0.25%.

With `CCc1ccc(OCC(=O)NCC(c2ccc(Cl)cc2)N2CCCCC2)cc1` (configuration not stated), the inhibition is 14.2%.

As to `O=C1Nc2ccccc2-n2nnnc2C1N1CCN(c2cccc(C(F)(F)F)n2)CC1` (configuration not stated), the inhibition was -5.01%.

As for `COCCn1nnnc1C(c1cc2ccc(OC)cc2[nH]c1=O)N1CCc2ccccc2C1` (configuration not stated), the inhibition is 20.7%.

`CC(C)Cn1c(N)c(C(=O)NCc2cccs2)c2nc3ccccc3nc21`: the inhibition was -76.7%.

For the compound `Oc1ccc(CNc2ccccc2O)cc1`, the inhibition was -5.66%.

`Oc1ccc(N=Cc2c(O)ccc3ccccc23)cc1`: the inhibition is 4.75%.

Regarding `CCN(C[C@H]1N[C@@](CC)(C(=O)OC)[C@H]2C(=O)N(Cc3ccccc3)C(=O)[C@@H]12)S(=O)(=O)c1ccc(C(F)(F)F)cc1`, the inhibition is 7.2%.

Turning to `Oc1c(C=Nc2cccc3nsnc23)ccc2ccccc12`, the inhibition is 100% (active).

Turning to `COc1ccc(NC(=O)C[C@H]2C(=O)N(CCc3ccccc3)C[C@@H]2C)cc1`, the inhibition is -25.5%.

Take `O=C(O)c1cc(S(=O)(=O)Nc2ccc3cn[nH]c3c2)ccc1Br`: the inhibition is -10.8%.

Turning to `CCc1ccc2c(c1)NC(=O)C2(C)Cc1ccc(OC(F)(F)F)cc1` (configuration not stated), the inhibition is 3.85%.

In the case of `Oc1ccc(N=Cc2sc3ccccc3c2Cl)cc1`, the inhibition is -0.82%.

For `COc1ccc(C(=O)COC(=O)c2ccc([N+](=O)[O-])s2)cc1OC`, the inhibition was 12.4%.

Take `Cc1oc2c(F)c(F)c(F)c(F)c2c1S(=O)(=O)Nc1cccc(C(F)(F)F)c1`: the inhibition was 13.9%.

In the case of `CC(=O)N1CCN(c2ccc(NCc3ccc(C(C)C)cc3)cc2)CC1`, the inhibition is -11.5%.

Values taken from PubChem BioAssay AID686976 (The Scripps Research Institute Molecular Screening Center, 2013).
